The nature of assay [1]: qHTS assay to identify small molecule agonists of the peroxisome proliferator-activated receptor delta (PPARd) signaling pathway - cell viability counter screen (AID 743211). Note: nearly all actives have a fitted effect of over 55% in size. Note: potency is the fitted concentration of half-maximal effect. The method in brief: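 Tox21 library compounds, delivered in DMSO, were incubated 17 h with PPARd-bla HEK293H cells; cytotoxicity was taken from CellTiter-Glo luminescence read 30 min after reagent addition.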
(In general: In qHTS, concentration-response curves come from the screen itself.)

A short description of assay [2]: qHTS assay to identify small molecule antagonists of the peroxisome proliferator-activated receptor delta (PPARd) signaling pathway - cell viability counter screen (AID 743213). Note: nearly all actives have a fitted effect of over 50% in size. Note: potency is the fitted concentration of half-maximal effect. The method in brief:
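Viability counter-screen, qHTS format: PPARd-bla HEK293H, L165041 300 nM final, 17 h compound exposure at 37 C, CellTiter-Glo luminescence after 30 min RT.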

Assay [3] concerns the target Peroxisome proliferator-activated receptor delta (Homo sapiens) (UniProt Q03181). As to the kind of experiment: qHTS assay to identify small molecule antagonists of the peroxisome proliferator-activated receptor delta (PPARd) signaling pathway (AID 743215; active = well fitted inhibition curve with a large enough effect in the signal ratio in the repeat runs, not every such curve was filed as active; the % refers to the signal ratio;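 note: cells stimulated with agonist L165041 at 300 nM final during compound exposure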; note: potency is the fitted concentration of half-maximal effect). The method in brief: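 Plated HEK293H PPARd-bla cells rested 5 h at 37 C and 5% CO2. Compound, then agonist L165041 at 300 nM final, was added; 17 h at 37 C followed. Substrate loading, 2 h room temperature, fluorescence measured.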

Assay [4] is described as follows: qHTS assay to identify small molecule agonists of the vitamin D receptor (VDR) signaling pathway - cell viability counter screen (AID 743224). Note: nearly all actives have a fitted effect of over 50% in size. Note: potency is the fitted concentration of half-maximal effect. The method in brief: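 Compounds were pin-transferred onto VDR-bla cells plated 4 h earlier; following 16 h incubation at 37C, cell viability was quantified by CellTiter-Glo luminescence after 30 min at room temperature.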

Assay [5] in a line: qHTS assay to identify small molecule antagonists of the vitamin D receptor (VDR) signaling pathway - cell viability counter screen (AID 743225). Note: nearly all actives have a fitted effect of over 50% in size. Note: potency is the fitted concentration of half-maximal effect. The method in brief: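 Same-well multiplex: following 16 h treatment of HEK 293T cells carrying a UAS-driven beta-lactamase reporter with compound and agonist (3 nM final), and a 2 h FRET substrate step, CellTiter-Glo was added and luminescence read after 30 min.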

Assay [6] can be described thus: qHTS assay to identify small molecule agonists of the NFkB signaling pathway - cell viability counter screen (AID 1159515; calls by dose curve; note: nearly all actives have a fitted effect of over 55% in size; note: potency is the fitted concentration of half-maximal effect). The method in brief:
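Parallel cytotoxicity counter screen in ME-180 cells carrying an NFkB-response-element beta-lactamase reporter, 2,000 cells/well. Compound exposure lasted 5 hr at 37 C, 5% CO2. Cell viability was quantified by CellTiter-Glo luminescence.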

A short description of assay [7]: qHTS assay to identify small molecule agonists of the endoplasmic reticulum stress response signaling pathway - cell viability counter screen (AID 1159517; calls by dose curve; note: nearly all actives have a fitted effect of over 50% in size; note: potency is the fitted concentration of half-maximal effect). The method in brief:
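Cytotoxicity of test compounds toward ESRE-bla HeLa cells was assessed after 5 hr exposure. The luminescent CellTiter-Glo signal was measured 30 min after reagent addition.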

Assay [8] in a line: qHTS assay to identify small molecule antagonists of the retinoid-related orphan receptor gamma (ROR-gamma) signaling pathway - cell viability counter screen (AID 1159520). Note: nearly all actives have a fitted effect of over 50% in size. Note: potency is the fitted concentration of half-maximal effect. The method in brief:
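Tet-on ROR gamma CHO cells (1,000/well) were plated 4 hr, given compounds in DMSO for 2 hr at 37 C, then induced with 1 uM final doxycycline for 16 hr. Viability was read as ATP by CellTiter-Glo luminescence after 30 min.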

The target in assay [9] is Nuclear receptor ROR-gamma (Homo sapiens) (UniProt P51449). Nature of the assay: qHTS assay to identify small molecule antagonists of the retinoid-related orphan receptor gamma (ROR-gamma) signaling pathway (AID 1159521; note: nearly all actives have a fitted effect of over 50% in size; note: potency is the fitted concentration of half-maximal effect). The method in brief: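 Inducible-expression reporter assay: doxycycline (1 uM final) switched on RORγ in CHO cells bearing a ROR response element-luciferase construct, with test compounds present from 2 h beforehand. Decreased luminescence after 16 h defined antagonist activity.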

Assay [10] in a line: qHTS assay to identify small molecule agonists of the AP-1 signaling pathway - cell viability counter screen (AID 1159525; calls by dose curve; note: nearly all actives have a fitted effect of over 55% in size; note: potency is the fitted concentration of half-maximal effect). The method in brief:
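Each titration point was normalised to DMSO and tetra n-octyl ammonium bromide controls. The read was Cell Titer Glo luminescence after 30 min at RT, following 5 h compound exposure of ME-180 AP-1-bla cells at 37 °C.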

Assay [11] is described as follows: qHTS assay to identify small molecule antagonists of the farnesoid-X-receptor (FXR) signaling pathway - cell viability counter screen (AID 743221; active = well fitted cell-killing curve with a large enough effect in the repeat runs, not every such curve was filed as active; note: nearly all actives have a fitted effect of over 50% in size; note: potency is the fitted concentration of half-maximal effect). The method in brief:
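Cytotoxicity is taken from ATP luminescence (CellTiter-Glo, 30 min, room temperature) in FXR-bla HEK 293T cells previously incubated 16 h at 37 C with compound and chenodeoxycholic acid at 50 uM final.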

The target of assay [12] is Vitamin D3 receptor (Homo sapiens) (UniProt P11473). As to the kind of experiment: qHTS assay to identify small molecule antagonists of the vitamin D receptor (VDR) signaling pathway (AID 743223; active = well fitted inhibition curve with a large enough effect in the signal ratio in the repeat runs, not every such curve was filed as active; the % refers to the signal ratio; note: potency is the fitted concentration of half-maximal effect). The method in brief: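 Quantitative HTS in VDR-bla reporter cells stimulated with 1alpha,25-dihydroxyvitamin D3, 3 nM final. Compound exposure 16 h, 37C, 5% CO2. Read-out: beta-lactamase FRET substrate fluorescence, 2 h RT.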
Sequence of Vitamin D3 receptor (Homo sapiens) (P11473 whole entry, looked up): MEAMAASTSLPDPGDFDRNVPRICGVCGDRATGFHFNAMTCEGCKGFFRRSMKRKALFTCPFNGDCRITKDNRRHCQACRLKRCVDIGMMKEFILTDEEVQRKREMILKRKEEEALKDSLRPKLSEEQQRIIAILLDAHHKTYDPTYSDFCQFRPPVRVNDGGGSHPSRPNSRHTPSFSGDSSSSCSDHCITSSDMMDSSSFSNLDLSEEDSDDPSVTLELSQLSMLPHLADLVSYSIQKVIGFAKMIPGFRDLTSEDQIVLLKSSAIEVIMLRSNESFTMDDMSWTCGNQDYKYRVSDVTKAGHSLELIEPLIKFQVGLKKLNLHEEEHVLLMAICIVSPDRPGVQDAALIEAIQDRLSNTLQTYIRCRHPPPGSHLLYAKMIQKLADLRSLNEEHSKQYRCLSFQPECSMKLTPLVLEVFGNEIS

Assay [13] is described as follows: qHTS assay to identify small molecule agonists of the AP-1 signaling pathway (AID 1159526; calls by dose curve).
The target of assay [14] is Peroxisome proliferator-activated receptor delta (Homo sapiens) (UniProt Q03181). Nature of the assay: qHTS assay to identify small molecule agonists of the peroxisome proliferator-activated receptor delta (PPARd) signaling pathway (AID 743212; calls by dose curve;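 note: HEK293H cells with PPARd UAS beta-lactamase reporter GeneBLAzer system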). The method in brief: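 Beta-lactamase reporter read by fluorescence (LiveBLAzer B/G FRET, 2 h, room temperature). Test agents, in DMSO, incubated at 37 C with PPARd-bla HEK293H cells.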
Sequence of Peroxisome proliferator-activated receptor delta (Homo sapiens) (Q03181 whole entry, looked up): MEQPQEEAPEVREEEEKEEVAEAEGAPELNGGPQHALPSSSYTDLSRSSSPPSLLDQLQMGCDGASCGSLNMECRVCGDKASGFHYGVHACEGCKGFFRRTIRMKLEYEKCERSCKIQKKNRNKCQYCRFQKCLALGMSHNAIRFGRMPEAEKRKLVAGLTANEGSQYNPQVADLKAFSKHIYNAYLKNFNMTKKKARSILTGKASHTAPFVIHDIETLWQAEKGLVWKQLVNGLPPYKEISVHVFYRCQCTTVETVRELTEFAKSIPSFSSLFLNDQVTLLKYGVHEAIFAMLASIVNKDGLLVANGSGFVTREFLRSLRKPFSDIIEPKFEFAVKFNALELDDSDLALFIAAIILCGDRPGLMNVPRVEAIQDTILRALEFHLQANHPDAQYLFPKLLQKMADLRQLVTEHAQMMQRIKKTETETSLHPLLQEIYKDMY

Assay [15] in a line: qHTS assay to identify small molecule agonists of the farnesoid-X-receptor (FXR) signaling pathway - cell viability counter screen (AID 743218). Note: nearly all actives have a fitted effect of over 45% in size. Note: potency is the fitted concentration of half-maximal effect. The method in brief:
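Viability of FXR-bla HEK 293T cells is measured by ATP-based CellTiter-Glo luminescence following 16 h compound treatment at 37 C and a prior 2 h room-temperature beta-lactamase substrate step.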

The target in assay [16] is Retinoic acid receptor RXR-alpha (Homo sapiens) (UniProt P19793). Nature of the assay: qHTS assay to identify small molecule agonists of the RXR signaling pathway (AID 1159527; calls by dose curve; note: nearly all actives have a fitted effect of over 35% in size). The method in brief:
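Compounds in DMSO were added to RXR-alpha-UAS-bla HEK 293T cells kept in 2% charcoal-stripped serum, and incubated 16 hr at 37 C with 5% CO2. Reporter signal came from a 2 hr B/G FRET substrate step.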

In assay [17] the target is Bile acid receptor (Homo sapiens) (UniProt Q96RI1). Nature of the assay: qHTS assay to identify small molecule agonists of the farnesoid-X-receptor (FXR) signaling pathway (AID 743220; active = well fitted activation curve with a large enough effect in the signal ratio in the repeat runs, not every such curve was filed as active; the % refers to the signal ratio). The method in brief:
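FXR-UAS-bla HEK 293T cells carrying a UAS-driven beta-lactamase reporter were plated for 5 h at 37C/5% CO2, then exposed to DMSO-dissolved Tox21 10K compounds for 16 h at 37C. A LiveBLAzer B/G FRET substrate was loaded for 2 h at room temperature before fluorescence reading.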

Potency data for 7 molecules are collected here from PubChem BioAssay (Tox21).

Several values for one entry are separate records, joined by “and”; a condition that tells them apart may be missing. Equal entries are not always repeated. Results filed as inconclusive are left out. Activity calls are given as the source filed them. Unless noted, calls come from the whole dose curve; as a rule, active = well fitted curve in the direction sought with a large enough effect in the repeat runs; inconclusive = weak or mixed curves; inactive = no such curve, though single readings can be large; an effect the other way counts as inactive or inconclusive.

Sequence of Retinoic acid receptor RXR-alpha (Homo sapiens) (P19793 whole entry, looked up): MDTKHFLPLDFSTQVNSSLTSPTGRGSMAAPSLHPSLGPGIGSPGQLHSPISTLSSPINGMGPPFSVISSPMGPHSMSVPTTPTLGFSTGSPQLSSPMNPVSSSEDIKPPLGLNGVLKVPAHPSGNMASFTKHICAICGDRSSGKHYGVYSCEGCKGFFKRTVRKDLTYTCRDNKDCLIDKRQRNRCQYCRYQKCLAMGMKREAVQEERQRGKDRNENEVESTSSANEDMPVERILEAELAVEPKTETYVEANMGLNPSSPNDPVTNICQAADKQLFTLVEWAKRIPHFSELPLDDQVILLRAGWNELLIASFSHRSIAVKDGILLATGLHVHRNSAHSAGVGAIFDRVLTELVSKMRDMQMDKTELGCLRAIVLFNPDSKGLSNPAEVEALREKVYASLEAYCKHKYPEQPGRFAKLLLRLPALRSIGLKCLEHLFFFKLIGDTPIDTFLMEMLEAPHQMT
Sequence of Bile acid receptor (Homo sapiens) (Q96RI1 whole entry, looked up): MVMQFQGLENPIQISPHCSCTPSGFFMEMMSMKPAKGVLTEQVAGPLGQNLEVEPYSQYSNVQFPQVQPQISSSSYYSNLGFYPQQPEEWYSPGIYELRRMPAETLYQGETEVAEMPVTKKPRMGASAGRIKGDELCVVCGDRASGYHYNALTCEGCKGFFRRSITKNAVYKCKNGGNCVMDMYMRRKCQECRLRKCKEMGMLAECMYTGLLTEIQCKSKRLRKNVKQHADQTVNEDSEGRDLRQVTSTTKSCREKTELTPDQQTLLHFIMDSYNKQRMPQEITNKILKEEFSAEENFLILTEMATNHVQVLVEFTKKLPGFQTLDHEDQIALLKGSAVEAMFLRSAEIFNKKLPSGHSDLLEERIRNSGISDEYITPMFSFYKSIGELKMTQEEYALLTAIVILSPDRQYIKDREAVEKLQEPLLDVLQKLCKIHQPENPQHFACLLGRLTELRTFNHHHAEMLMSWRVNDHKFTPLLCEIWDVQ

In the case of `Fc1ccc(C(OCCN2CCN(CCCc3ccccc3)CC2)c2ccc(F)cc2)cc1`, the Potency was 16.8 µM (active) in [1]; 26.6 µM (active) in assay [2]; 29.8 µM (active) in [3]; 29.8 µM (active) in assay [4]; 21.3 µM (active) in assay [5]; 23.9 µM (active) in [6]. Also, the Potency is 26.8 µM (active) in assay [7], 29.8 µM (active) in assay [8], 13.3 µM (active) in assay [9] and 21.3 µM (active) in assay [10].

As to `C[C@]12C/C(=C/O)C(=O)C[C@@H]1CC[C@@H]1[C@@H]2CC[C@@]2(C)[C@H]1CC[C@]2(C)O`, the Potency in [1] is 49.4 µM (active); in assay [7], 24.8 µM (active) and 16.9 µM (active); in assay [8], 61.7 µM (active); in assay [9] it was 30.9 µM (active) and 29.8 µM (active). Further, the Potency result in assay [2], in assay [11], in assay [12], in assay [4], in assay [5] and in assay [6] was “inactive” throughout. Moreover, the Potency result in assay [10] and in assay [13] was “inactive” each time.

On to `c1ccc2c(c1)cc1ccc3cccc4ccc2c1c34`, for which the Potency result in assay [1], in assay [11], in assay [6], in assay [7], in assay [8] and in assay [9] was “inactive” each time. Moreover, the Potency entry in assay [10] was “inactive”.

Consider `CC1(C)[C@H](/C=C2\CCSC2=O)[C@@H]1C(=O)OCc1coc(Cc2ccccc2)c1`, for which the Potency result in assay [14], in [2], in assay [15], in assay [4], in [6] and in [7] was “inactive” in each case. Besides, the Potency entry in [8], in [10] and in [16] was “inactive” in each case. Besides, the Potency in [9] was 27.3 µM (active).

For the molecule `O=C1C2(Cl)C3(Cl)C4(Cl)C(Cl)(Cl)C5(Cl)C3(Cl)C1(Cl)C5(Cl)C24Cl` (centres undefined), the Potency in assay [1] is 48.2 µM (active) and 46.9 µM (active); in [11] it was 54 µM (active); in assay [12], 54 µM (active); in [4], 48.2 µM (active) and 41.8 µM (active); in assay [5], 48.2 µM (active) and 46.9 µM (active); in assay [6] it was 52.6 µM (active). Besides, the Potency in assay [7] was 48.2 µM (active); in [8], 21.3 µM (active) and 46.5 µM (active); in assay [9] it was 12 µM (active) and 29.3 µM (active); in assay [10] it was 30.4 µM (active). The Potency result in assay [14] and in [17] was “inactive” throughout.

Take `O=[N+]([O-])c1cc(C(F)(F)F)c(Cl)c([N+](=O)[O-])c1Nc1ncc(C(F)(F)F)cc1Cl`: the Potency is 6.16 µM (active) in assay [2]; 15.5 µM (active) in assay [15]; 21.9 µM (active) in assay [11]; 4.9 µM (active) in [4]; 6.92 µM (active) in [5]; 11 µM (active) in [6]. Also, the Potency was 12.3 µM (active) in [7], 4.86 µM (active) in assay [8], 1.37 µM (active) in assay [9] and 11 µM (active) in assay [10].

Take `CCC(C)Nc1c([N+](=O)[O-])cc(C(C)(C)C)cc1[N+](=O)[O-]` (centres undefined): the Potency entry in assay [1], in assay [14], in [2], in assay [3], in [11] and in assay [12] was “inactive” in each case. Also, the Potency result in [5], in [6], in assay [7], in assay [8], in assay [9] and in assay [10] was “inactive” each time. Besides, in assay [13], the Potency entry was “inactive”.
